Experimental data reported in the OligoGym collection.

What follows are sequences tested against ARPC4 (assay: pooled miR-30 sensor sort-seq; sequence = guide strand). Conditions: shRNA.
Note: reference of the scale not given here.

| Sequence | sensor-assay potency score (higher = more potent) |
| --- | --- |
| AAATCTTCTCGATCTCATCAGC | -0.856 |
| TTTGCTACTCCTGACTTCCACT | -1.07 |
| TTGTGTTTGTACATCTGCTCTG | 0.407 |
| TGTTTGTACATCTGCTCTGTGT | -0.895 |
| TTTTCCTTCTCATTCCTGCTGA | 0.452 |
| TTTCACAGCAATGCTGACCCGG | -0.244 |
| TGTAACAGGAGCTCTTTGCTAC | -0.241 |
| TGTCGTTCCACAACCTGGGAGG | -0.878 |
| TTGACTGACAGCTTCATCTCAC | 0.494 |
| TTCACAGCAATGCTGACCCGGA | -0.48 |
| TTCATCTCACTGATCTCCTTGT | 0.358 |

What follows are sequences tested against ASB15 in the same assay as above. Conditions: shRNA.

| Sequence | sensor-assay potency score (higher = more potent) |
| --- | --- |
| TGTATCTTTGAATAGCTGGTGG | -0.176 |
| TTACACAAGATGTCCATCCTGG | 0.839 |
| TTTCACAGCAATCAGAAGGGGG | -0.119 |
| TTAGCTGAATATCATAACTTGT | -0.69 |
| TTTTTCATCAGCTTCATCCATT | -0.484 |
| TATGTATCTTTGAATAGCTGGT | -0.171 |
| TTTATATTTTACATACTCCTGG | -0.0391 |
| TATCTTTGAATAGCTGGTGGTA | -0.545 |
| TTTATTACACAAGATGTCCATC | -0.601 |

The sequences below were run against ASCC1 in the same assay as above. Conditions: shRNA.

| Sequence | sensor-assay potency score (higher = more potent) |
| --- | --- |
| AATTACACCATTTCGATGCTGG | 0.516 |
| TCAACTAATTCTTGTAGCCTGT | -0.154 |
| TAGAAGTTCTCAAACAACTTTA | -0.0661 |
| TTTCACACTATTCCACTCTTTC | -0.561 |
| TCTCTTTCCAACTATATGCTTA | -0.403 |
| TAGCATCTCACATGTCTGCTGG | 0.184 |
| TAGACCGGAATCCTTGTGGGGT | -0.676 |
| TTCTTCATGTTGATAGGTCTGT | 1.07 |
| TTGGACTGGATTCTTCCTGTAA | -0.381 |
| TCTTGGACTGGATTCTTCCTGT | 0.362 |
| TATGCTTATAGAGCAAGCTGGG | -1 |
| TCCATTTCTATTTTCTTCCTAG | -0.685 |

The sequences below were run against ASCL1 in the same assay as above. Conditions: shRNA.

| Sequence | sensor-assay potency score (higher = more potent) |
| --- | --- |
| TTTGCAGCGCATCAGTTCGGGC | -1.5 |
| TTGCTTGGGCGCTGACTTGTGA | -0.493 |
| TGTCGCTTGACTTGCTTGGGCG | -1.29 |
| TAAACCATTTGTACAAAACTTC | -0.297 |
| TAAACCAATGTCTACAGCTTAT | -1.49 |
| ATGCTCGTCCAGCAGCTGCTGC | -1.67 |
| TATAAAGTAAGACACATTGGTG | -0.186 |
| TCCACCTTACTCATCTTCTTGT | -0.496 |
